G9a inh – blocks human histone lysine methyltransferase G9a; Q96KQ7; G9a H3K9 monomethylation, AlphaScreen, 2 h; Potency, µM (series often up to 102 µM), for the others: at the top dose activity, negative = inhibition, usual class: inhibitors; 350,000 compounds, 8.8% hits; note: % is set by controls: 0 for no effect and ±100 for the full control effect; nearly all actives have a fitted effect of over 75% in size
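AlphaScreen detection with an anti-monomethyl H3K9 antibody quantified product after a 2 h room-temperature reaction containing 500 nM biotinylated H3K9 peptide, 20 µM SAM and 20 nM enzyme, which had been preincubated 15 min with compound.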
HP1b binding inh – inhibitors of HP1-beta chromodomain binding to methylated histone tails; 390,000 compounds, 0.56% hits; P83916; Potency, µM (top dose mostly 114 µM), inactives show at the highest dose activity change, negative = inhibition, actives largely listed as inhibitors; AID 540317; AlphaScreen HP1-beta / biotin-H3K9me3 peptide binding; note: nearly all actives have a fitted effect of over 70% in size
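AlphaScreen: HP1-beta (50 nM) preformed 30 min with biotin-H3(1-18)K9me3 peptide (50 nM) in PBS pH 7.4, 0.01% Tween-20. Compound added for 30 min at RT, then streptavidin donor/nickel chelate acceptor beads (10 ug/mL) for 30 min.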
BAZ2B inh – inhibitors of human BAZ2B bromodomain; AlphaScreen BAZ2B-H3K14Ac peptide displacement; Potency, µM (titrated, usually from 114 µM), for the others: top-dose activity change, negative = inhibition, actives largely listed as inhibitors; 360,000 compounds, 4.4% hits; note: % is set by controls: 0 for no effect and ±100 for the full control effect; nearly all actives have a fitted effect of over 60% in size
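AlphaScreen displacement of biotin-H3(5-23)K14Ac peptide (50 nM final) from BAZ2B (50 nM final) in PBS pH 7.4, 0.01% Tween-20; complex preformed 30 min RT, then compounds (top 110 uM) 30 min RT, beads 20 min dark.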
JMJD2A Tudor – blocks the human JMJD2A Tudor domain. O75164. AlphaScreen JMJD2A-Tudor / H3K4me3 peptide binding. Potency, µM (top dose mostly 114 µM), for inactives: at the highest dose activity change, negative = inhibition, most hits filed as inhibitors. 390,000 compounds, 4.4% hits. AID 504339; note: % is set by controls: 0 for no effect and ±100 for the full control effect; nearly all actives have a fitted effect of over 50% in size
GLS inhibitor – blocks human kidney-isoform glutaminase activity; O94925; GLS enzymatic activity, qHTS titration; Potency, µM (titrated, usually from 45.5 µM), for the others: at the top dose activity change, negative = inhibition, actives largely listed as inhibitors; 410,000 compounds, 0.21% hits; AID 624170; note: % is set by controls: 0 for no effect and ±100 for the full control effect
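hKGA; 45 mM KH2PO4 pH 8.2 + 0.02% Tween-20; cpd via pin tool; 1 mM Gln soln; GluOx/HRP/Amplex Red; RT 30 min; fluor. t0 & final.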
An asterisk follows results filed as active; ? = inconclusive; . = not tested or not shown; ! = a repeat was not active; [ ] = another dose, or the depositor's remark. A selection: hits, their analogues and other compounds. The true share with any hit is near 10%. Calls come from the whole dose curve; as a rule, active = well fitted curve in the direction sought with a large enough effect; inconclusive = small, poorly fitted or top-dose-only effect, or another doubt; inactive = no such curve, though single readings can be large; an effect the other way counts as inactive or inconclusive. Potency is the fitted concentration of half-maximal effect.

SMILES | G9a inh | HP1b binding inh | BAZ2B inh | JMJD2A Tudor | GLS inhibitor
COc1ccc(C(=O)NCC(c2cccnc2)N2CCc3ccccc32)cc1OC (stereo not given) | 2%[59 µM] | 30% | -2% | 11% | 7%
Nn1c(Cc2cccc3ccccc23)nnc1SCc1ccc(Cl)c(Cl)c1 | 1%[59 µM] | 32% | -33% | -25% | -12%
CN(C)/N=C/c1ccc(Sc2ccccc2[N+](=O)[O-])o1 | 25µM* | 35µM* | 20µM* | 40µM* | 26%
C[C@@H]1CC[C@]2(C(=O)O[C@@H]3O[C@H](CO)[C@@H](O)[C@H](O)[C@H]3O)CC[C@]3(C)C(=CCC4[C@@]5(C)C[C@@H](O)[C@H](O)[C@@](C)(C(=O)O[C@@H]6[C@H](O)C[C@@]7(C)C(CC[C@]8(C)C7CC=C7[C@H]9[C@](C(=O)O[C@@H]%10O[C@H](CO)[C@@H](O)[C@H](O)[C@H]%10O)(CC[C@@H](C)[C@@]9(C)O)CC[C@]78C)[C@@]6(CO)C(=O)O)C5CC[C@]43C)[C@@H]2[C@]1(C)O (stereo not given in full) | . | 21% | . | -13% | 7.1µM*
Cn1c(Oc2cccc(Cl)c2)nc2c1c(=O)n(Cc1ccccc1Cl)c(=O)n2C | 15%[59 µM] | 54% | 3% | 9% | -1%
O=C(NCCO)c1ccc(-c2nnc(Nc3ccc(O)cc3)c3ccccc23)cc1 | -7% | 22% | -4% | -16% | 8%
COC1(OC)N=C(N)C2(C#N)C(c3ccccc3)NC(C)=CC12C#N (stereo not given) | . | 31% | -24% | -10% | 17%
CCC(C(=O)Nc1ccc(S(=O)(=O)N2CCN(C)CC2)cc1)c1ccccc1 (stereo not given) | . | 15% | . | -20% | 0%
C/C(=N\NC(=O)c1c(Cl)cnn1C)c1cccc(NC(=O)COc2ccccc2)c1 | 11%[59 µM] | 14% | 10% | -1% | 12%
c1ccc(N2CCN(c3nc4cc5c(cc4s3)OCO5)CC2)cc1 | ? | -22% | 2% | -10%[57.1 µM] | -1%
COC(=O)/C=C/C(=O)Nc1ccc(O)c(Cl)c1 | 40µM* | 13% | ? | -18% | 29%
CCOc1ccccc1NC(=O)c1c(NCc2ccc(C)o2)sc2c1CCC(C)C2 (stereo not given) | -45%[59 µM] | 37% | 2% | -7% | 12%
O=C(O)Cc1csc(NC(=O)CSc2cccc(C(=O)O)n2)n1 | . | -18% | -39% | 89µM* | 1%
Cc1nc2sc(C(c3ccc(Cl)cc3)N3CCN(C(=O)c4ccco4)CC3)c(O)n2n1 (stereo not given) | -42% | 21% | -4% | -7% | 9%
Cc1ccc(-n2c(=O)c3cc4c(=O)n(-c5ccc(C)c(C)c5)c(=O)c4c(C(=O)c4ccc(C(=O)O)cc4)c3c2=O)cc1C | . | ? | 10µM* | 13µM* | 9%
O=C1NN(CCO)C(=S)Nc2ccccc21 | . | . | . | . | -7%
Cc1onc(-c2ccccc2)c1C(=O)N/N=C/c1c[nH]c2ccccc12 | -28% | 45µM* | ? | ? | -63%
Cc1ccccc1OCCCN1CCCC1 | 40µM* | -38% | -35% | 3.5µM* | -9%
Cc1ccc(S(=O)(=O)c2nnn3c2nc(NCc2ccccc2Cl)c2sccc23)cc1 | -11%[59 µM] | 31% | -8% | -4% | -10%
CCCCS(=O)c1c(O)c2ccccc2[nH]c1=O (stereo not given) | 32µM* | 29% | -7% | -13% | 14%
COc1ccc(CNc2cc(-c3ccoc3)ncn2)c(OC)c1 | 3%[0.501 µM] | . | . | . | .
CCOC(=O)C1CCN(C(=O)CCNS(=O)(=O)c2ccc(C)cc2)CC1 | 4%[12.7 µM] | 57% | 4% | -6% | -1%
CCOc1cc(C(c2c(C)[nH]n(-c3ccccc3)c2=O)c2c(C)[nH]n(-c3ccccc3)c2=O)ccc1O | ? | ? | 11µM* | 50µM* | 3%
CN(C)c1ccc(C=C2SC(=S)NC2=O)cc1 | . | -10%[57 µM] | . | ? | 1%
C/C(=N\NC(=S)Nc1cccc(C)c1)c1cccc(N)c1 | ? | ? | ? | ? | 15%
SMILES | G9a inh | HP1b binding inh | BAZ2B inh | JMJD2A Tudor | GLS inhibitor
COc1cc(CCC(=O)Nc2cccc(C(F)(F)F)c2)cc(OC)c1OC | 45µM* | 5% | -1% | -1% | 1%
CC(=O)N1CCCc2cc(S(=O)(=O)N3CCC(N(C)C(C)C)CC3)ccc21 | -3%[59 µM] | 45%[57 µM] | -14% | -1% | 8%
Cc1ccccc1C(=O)Nc1nnc(-c2ccco2)o1 | -13%[59 µM] | 39% | 50µM* | 50µM* | 0%
CCN(CC)CCC(=O)c1ccc(F)cc1 | 40µM* | 50% | 1% | -10% | 0%
CCCCCCC(=O)N=Nc1c(O)[nH]c2ccc([N+](=O)[O-])cc12 | -2%[59 µM] | -11% | -4% | ? | 8%
S=C(NC1CCCC1)N1CCN(c2ccccn2)CC1 | 3% | 10% | 4% | -20% | 6%
CCCn1c(N)c(C(=O)CN(C)CC(=O)Nc2c(C)cc(C)cc2C)c(=O)[nH]c1=O | -36% | 33% | 6% | -12% | 1%
Cc1cc(Cl)cc(C)c1OCCNCc1ccccc1 | 7.9µM* | ? | 71µM* | 0.79µM* | -6%
Cc1ccc(CN2CC(C(=O)Nc3nnc(SCc4c(Cl)cccc4Cl)s3)CC2=O)cc1 (stereo not given) | 10µM* | -6% | ? | ? | 16%
COc1ccc(CNc2ccc3c(c2)ncn3C)cc1OC | 40µM* | 36% | -22% | -25% | -16%
O=C(Nc1nnc(C2=COCCO2)o1)c1ccc(F)cc1 | . | 40% | 22µM* | 56µM* | 3%
CC(C(=O)NC(C)(C)C)N(C(=O)CS(=O)CC(=O)Nc1ccc(F)cc1)C1CCCC1 (stereo not given) | -12% | 19% | 1% | 6% | 2%
CC1(C)Cc2c(C#N)c(N3CCN(C(=O)c4ccco4)CC3)nc(-c3ccco3)c2CS1 | 10µM* | -32% | 20µM* | 50µM* | ?
COc1ccc(C2=Nc3nc(-c4ccccc4)cn3C(c3ccc(OC)cc3)C2)cc1 (stereo not given) | 22µM* | 40% | -2% | -17% | -16%
CCc1ccc(-c2cc(C)no2)cc1S(=O)(=O)NCc1ccco1 | 71µM*! | 14% | ? | -26% | -2%
CCCCn1c(-c2csc3ccccc23)n[nH]c1=S | 1.4µM* | 22% | -2% | ? | -20%
COc1cccc(NC(=O)C2C3C=CC(O3)C2C(=O)O)c1 (stereo not given) | . | 41% | -37% | -5% | -3%
CCOC(=O)C1CCN(Cc2cn[nH]c2-c2ccccc2)CC1 | 7.9µM* | ? | ? | 3.2µM* | -5%
O=C(Nc1ccc2oc(-c3cccc(Cl)c3Cl)nc2c1)c1cccc(Br)c1 | ? | 1% | -17% | ? | -13%
COc1cccc(/C=N/n2c(C3CCCCC3)n[nH]c2=S)c1 | 2.5µM* | -8% | -34% | 32µM* | -17%
COc1cccc(NC(=O)CN(C)C(=O)c2cc3c(s2)CCC3)c1 | 19%[0.501 µM] | -7% | 56µM* | ? | -1%
